Source: PubChem
UBC9 SUMO inh = blocks human SUMOylation mediated by UBC9; P63279; HTRF SUMOylation assay, SAE1/SAE2 + UBC9, in vitro; inhibition, % at 35 µM; hit rate 0.36% among 290,000; in the data active means inhibition above about 50%, passing the limit was not always enough
Target sequence (P63279 whole entry, looked up): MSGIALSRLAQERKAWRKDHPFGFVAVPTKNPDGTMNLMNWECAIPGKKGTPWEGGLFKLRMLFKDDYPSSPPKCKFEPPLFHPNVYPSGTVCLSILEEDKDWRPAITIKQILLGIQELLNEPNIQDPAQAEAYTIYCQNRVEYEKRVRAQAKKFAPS
pCIP destab = compounds decreasing mouse p/CIP protein stability | Q05BA5 | F442A p/CIP-EGFP cells, EGFP fluorescence, 16 h | decrease of EGFP signal, % at 10 µM | hit rate 0.01% among 290,000 | AID 1984;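 active means EGFP signal decrease of at least 30% at 10 µM or well 3 SD below plate mean, unless failing retest; inactive means the rest, including hits failing retest or dose response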
NadD inh = blocks S. aureus nicotinate mononucleotide adenylyltransferase; purified NadD enzyme, colorimetric absorbance read-out; inhibition, % at 20 µM; hit rate 0.78% among 360,000; AID 602399; in the data active means inhibition above about 26%
PHOSPHO1 block = inhibitors of human PHOSPHO1 phosphatase. Q8TCT1. hit rate 1.1% among 290,000. inhibition, % at 13.3 µM. AID 1565. recombinant PHOSPHO1, absorbance phosphatase assay; in the data active means inhibition above about 60%
Target sequence (Q8TCT1 whole entry, looked up): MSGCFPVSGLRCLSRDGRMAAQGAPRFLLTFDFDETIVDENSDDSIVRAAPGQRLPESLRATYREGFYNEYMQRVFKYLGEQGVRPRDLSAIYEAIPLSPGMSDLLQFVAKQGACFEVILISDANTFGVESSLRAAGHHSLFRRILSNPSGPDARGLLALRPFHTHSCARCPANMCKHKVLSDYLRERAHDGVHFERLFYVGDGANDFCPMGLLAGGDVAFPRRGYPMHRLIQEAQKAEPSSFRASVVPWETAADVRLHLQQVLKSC
NadD inh conf = confirmation of Staphylococcus aureus NadD inhibitors; AID 624309; inhibition, % at 20 µM; purified S. aureus NadD, colorimetric enzyme assay; hit rate 13% among 2,000; shares compounds with NadD inh; in the data active means inhibition mostly above about 42%, no sharp cut-off; inactive means mostly below about 42%
* = called active by the depositor; nt = not tested or not shown. A selection: hits, their analogues and other compounds. The true share with any hit is near 1.8%.

SMILES	UBC9 SUMO inh	pCIP destab	NadD inh	PHOSPHO1 block	NadD inh conf
C[C@H](CO)N1C[C@H](C)[C@H](CN(C)C(=O)Cc2cccnc2)Oc2ncc(Br)cc2C1=O	nt	nt	-4	nt	nt
CC1=NN(c2ccc(C)cc2C)C(=O)C1C(c1ccccc1O)C1C(=O)N(c2ccc(C)cc2C)N=C1C (centres undefined)	41	4	21	-8	nt
CCOc1cc2[nH]c(=S)n(C3CC3)c(=O)c2cc1OCC	13	9	-1	6	nt
CCOC(=O)c1ccc(-c2ccc(N3C(c4cccc(OC)c4)=Cc4ccc(F)cc4C3CC(C)=O)cc2)cc1F (centres undefined)	nt	nt	17	nt	nt
COc1ccc(C2NCCc3c2[nH]c2ccccc32)cc1CSc1nc2ccccc2s1 (centres undefined)	-12	-5	44*	8	11
CSc1ccc(C2C(C#N)=C(N)Oc3c2ccc(=O)c2c(C)oc(C)c32)cc1 (centres undefined)	18	1	58*	14	25
CCOc1ccc(-c2cc(C(=O)Nc3ccc4c(c3)OCCO4)c3ccccc3n2)cc1	-4	-3	33*	31	15
O=C(C1=NOC2(C1)C(=O)Nc1ccccc12)N1CCOCC1 (centres undefined)	nt	nt	-4	nt	nt
c1ccc(-c2ccc(C3=Nn4c(nnc4-c4cc(-c5ccccc5)n[nH]4)SC3)cc2)cc1	20	-8	44*	13	5
CCC1CCCCN1c1ccc([N+](=O)[O-])cc1/C=N/NC(=O)Cn1c2ccccc2c(=O)c2ccccc21 (centres undefined)	6	2	51*	14	3
Cc1ccc(-n2c3nc(=O)[nH]c(=O)c-3cc3c(C)nn(-c4ccccc4)c32)c(C)c1	16	12	-11	2	nt
COc1ccc(C2C3C=CCC(c4cccc(-c5ccc(C)cc5)c4)C3C(=O)N2Cc2ccccc2)cc1Cl (centres undefined)	-3	0	36*	26	12
Cc1ccc(Cl)cc1N1CCN(C(=O)c2cc3c(=O)[nH]c4ccccc4c3n2C)CC1	-10	-7	32*	0	11
CCn1c2ccccc2c2cc(NC(=O)CSc3nnc(-c4ccc(OC)cc4)n3N)ccc21	10	1	30*	-25	33
Nc1c(C(=O)c2ccccc2)sc2snc(SCC(=O)c3ccccc3)c12	20	-5	37*	32	3
Cc1ccc(-n2nc3c(c2NC(=O)c2ccc(Br)o2)CSC3)c(C)c1	18	0	85*	14	62*
Cc1oc2c(c(C)cc3oc(=O)c(CC(=O)NCCCO)c(C)c32)c1C	47	-2	7	-1	nt
COc1ccc(OC)c2c(C)cc(N3CCCCCC3)nc12	2	-2	17	30	nt
COc1ccc(Cl)cc1N(CC(=O)N/N=C/c1ccc(OC(C)C)cc1)S(=O)(=O)c1ccc(C)c([N+](=O)[O-])c1	-18	0	31*	3	15
O=C(NC1CCCC1)c1cccc2c1C(=O)c1ccc(/C=C/c3ccccc3)cc1S2(=O)=O	nt	nt	25	nt	nt
Cc1ccc(-c2csc3ncnc(SCc4ccc(C(=O)O)cc4)c23)cc1	34	-15	32*	20	44
O=C(Cn1cnc([N+](=O)[O-])c1)Nc1cc(Oc2ccc(Cl)cc2Cl)cc([N+](=O)[O-])c1	-3	-13	32*	-1	19
Cc1ccc(C(=O)Nn2c(N)c(S(=O)(=O)c3ccc(C)cc3)c3nc4ccccc4nc32)cc1	0	1	30*	18	32
Cc1[nH]c(=S)c(C#N)c2c1CCCC2	5	1	11	-1	nt
O=C1COc2ccc(C(=O)CSc3nnc(Cc4cccs4)n3-c3ccccc3)cc2N1	-9	6	-1	33	nt
SMILES	UBC9 SUMO inh	pCIP destab	NadD inh	PHOSPHO1 block	NadD inh conf
O[C@H]1C[C@H](c2ccc(Cl)cc2)N(CC2CCCCC2)C[C@@H]1n1cc(C2CC2)nn1	nt	nt	7	nt	nt
C#CCOCCOCCOCCNc1nc(N2CCN(C(=O)[C@H]([C@@H](C)CC)n3cc([C@@H](N)Cc4ccc(O)cc4)nn3)CC2)nc(N2CCN(C(=O)[C@H](Cc3cc4ccccc4[nH]3)n3cc([C@@H](N)CC(C)C)nn3)CC2)n1	nt	nt	48*	nt	36
COC(=O)C[C@@H]1C[C@H]2c3cc(N(C)C)ccc3O[C@H]2[C@H](CO)O1	nt	nt	3	nt	nt
O=C(CC1CCCC1)NCCS(=O)(=O)N1CCN(c2ccccc2)CC1	nt	nt	2	nt	nt
CC(=O)N(c1ccc2oc(=O)sc2c1)S(=O)(=O)c1cccs1	-10	-10	6	-39	nt
CCOc1ccc(S(=O)(=O)Nc2nc3ccccc3nc2-n2ccc(=NC(=O)c3cccs3)cc2)cc1	45	-344	26*	3	4
C/C=C(\C)C(=O)OC1[C@H](OC(C)=O)C2(CO)C(CC1(C)C)C1=CCC3C4(C)CCC(O[C@@H]5O[C@H](C(=O)O)[C@@H](O[C@@H]6O[C@H](CO)[C@@H](O)[C@H](O)[C@H]6O)[C@H](O)[C@H]5O[C@H]5O[C@H](CO)[C@@H](O)[C@H](O)[C@H]5O)[C@](C)(CO)C4CCC3(C)[C@]1(C)C[C@H]2O (some centres undefined)	nt	nt	-4	nt	nt
C=CCN(CC=C)S(=O)(=O)c1ccc(NC(=S)NC(=O)/C=C/c2cccc3ccccc23)cc1	29	-7	31*	-20	4
Cc1ccccc1NCC(=O)N/N=C/c1ccc([N+](=O)[O-])cc1	-14	4	-2	-1	nt
CCNc1ccc(Br)cc(C(=O)/C=C/c2ccc(Cl)cc2)c1=O	19	0	44*	-1	18
COc1cc(/C=C2\SC(=O)N(Cc3ccc(F)cc3)C2=O)cc([N+](=O)[O-])c1O	18	-12	38*	32	4
C/C(=C/CCC(C)[C@H]1CC[C@@]2(C)C3=C(CC[C@]12C)[C@@]1(C)CCC(=O)C(C)(C)[C@@H]1CC3)C(=O)O (some centres undefined)	-12	-8	45*	6	13
CCN(CC)c1ccc(NC(=S)NC(=O)c2ccco2)cc1	6	-13	-5	19	nt
CC(=O)c1cccc(NC(=O)C2Cc3c(-c4cccc(F)c4)ccnc3O2)c1 (centres undefined)	nt	nt	-4	nt	nt
CCN1CCN(Cc2ccc(NC(=O)c3ccc(C)c(NC(=O)c4cc(-c5ccc(Br)cc5)n[nH]4)c3)cc2C(F)(F)F)CC1	1	-7	32*	16	-9
Cc1ccc2nc(/C(C#N)=C\c3ccc(Oc4ccc(C(F)(F)F)cc4[N+](=O)[O-])cc3)[nH]c2c1	16	4	33*	-12	4
CC(C)C(N)c1csc(NC(=O)Nc2cccc(Cl)c2)n1 (centres undefined)	nt	nt	-8	nt	nt
CN(Cc1cnn(-c2ccc(F)cc2)c1)C(=O)[C@H]1O[C@@H](n2ccc(=O)[nH]c2=O)[C@H](O)[C@@H]1O	nt	nt	-5	nt	nt
COc1cc(/C=C(\C#N)c2nc3ccccc3[nH]2)ccc1Oc1ccc([N+](=O)[O-])cn1	27	-4	33*	15	18
COc1ccc([C@H]2C(C#N)=C([S-])N[C@](C)(O)[C@@H]2[n+]2ccccc2)cc1	16	-11	45*	-31	39
Cc1ccc(NC(=O)NNC(=O)C2CC(c3cccs3)=NO2)cc1 (centres undefined)	-8	15	-3	48	nt
O=C(O)c1ccc(/C=N/NC(=O)c2ccc(CN3c4cccc5cccc(c45)S3(=O)=O)cc2)cc1	nt	4	30*	35	66*
CCn1c(CN(C)c2ccccc2)nc2ccccc21	12	-25	-2	nt	nt
Cc1sc2ncnc(N3CCC(C(=O)Nc4ccc(Cl)c(Cl)c4)CC3)c2c1C	nt	nt	42*	nt	9
COCCn1c(=O)[nH]c(=O)c2c1nc(-c1ccc(-c3ccc(Cl)cc3[N+](=O)[O-])o1)n2Cc1ccccc1	19	-12	45*	3	13
